# Sampled rows, rich in hits. Any-hit rate of the full collection: about 1.6%.
# PABP FP inh – PABP poly(A) RNA binding inhibitors, primary screen, biochemical, fluorescence polarization, uHTS; Polyadenylate-binding protein 1 (Homo sapiens), P11940; calls only at 35 µM; hit rate 1% among 290,000;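 also: calls also rest on retests at 20 µM and on dose response follow-up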
# eIF4E 4G PPI – eIF4E–eIF4G protein interaction inhibitors, primary screen, biochemical, uHTS, TR-FRET, eIF4GI fragment | hit rate 0.37% among 220,000 | AID 782, 2007 | Eukaryotic translation initiation factor 4E (Mus musculus) + Eukaryotic translation … | inhibition, % at 21.7 µM | TR-FRET eIF4E-eIF4GI(517-606) binding, 2 h;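 active = inhibition above about 30%, limit read from the data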;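 also: 0% = full FRET control wells and 100% = background wells lacking eIF4GI fragment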
# MLLE-PAM2 inh – inhibitors of PABP1 MLLE–PAM2 peptide binding, primary screen, biochemical, fluorescence polarization, FITC-PAM2, GST-MLLE; Polyadenylate-binding protein 1 (Homo sapiens), P11940; hit rate 0.36% among 360,000; inhibition, % at 20 µM; in the data active = inhibition above about 35%, passing the limit was not always enough;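 also: plate controls were DMSO wells with GST-MLLE for no effect and wells lacking GST-MLLE protein for full effect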
# PERK inhibitor – block of dimerizer-induced PERK translation repression, primary screen, PERK inhibitor project, CHO PERK-DD cells, SEAP luminescence, HTS; CHO PERK-DD fusion, SEAP luminescence translation reporter; inhibition, % at 5.6 µM; hit rate 0.17% among 220,000;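 active = inhibition above the mean inhibition of all tested compounds plus 3 SD, set separately per screening campaign, cut at about 2.9% in these data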;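 also: PERK kinase domain activated by AP20187 dimerizer at 100 nM; 0% = DMSO with dimerizer and 100% = rapamycin at 8.4 µM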
# eIF4H inh – human eIF4H binding inhibitors, primary screen, translation initiation inhibitor project, biochemical, uHTS, fluorescence polarization; Eukaryotic translation initiation factor 4H (Homo sapiens), Q15056; eIF4H fluorescence polarization binding assay; inhibition, % at 35 µM; hit rate 0.94% among 290,000; AID 2012, 2009;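 also: calls also rest on retests at 20 µM and on dose response follow-up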
# * marks the source's active call; other numbers are inactive results; i = inactive; ? = inconclusive; / = no result given; + = active, no number; [ ] = dose if it differs, or a comment. Unless noted, no rule for the calls is given here.
SMILES,PABP FP inh,eIF4E 4G PPI,MLLE-PAM2 inh,PERK inhibitor,eIF4H inh
O=C(CCl)Nc1ccccc1C(=O)Nc1ccc2c(c1)OCO2,i,6,2,1,-11
COC(=O)c1ccccc1NC(=O)CSc1nc(N)cc(=O)[nH]1,i,7,19,1,90*
O=C(O)/C(=C/c1ccco1)NC(=O)c1ccccc1,+,10,6,1,72*
CCNC(=S)NNC(=O)C1CCCCC1,i,-12,-5,2.9*,0
Cn1cnnc1SCC(=O)Nc1sc2c(c1C(N)=O)CCC2,+,19,3,1,76*
CC(Sc1nnc(C2CC2)n1C1CC1)C(=O)Nc1ccccc1C#N (centres undefined),/,/,-2,/,/
Cc1csc(NC(=O)c2cc(-c3ccco3)nc3ccccc23)n1,+,6,-16,0,88*
O=C(O)CCC(=O)Nc1ccccc1N1CCOCC1,+,0,1,1,14*
COc1ccc(/C=N/n2cnc3c([nH]c4ccccc43)c2=O)cc1CO,i,2,-4,-1,-10
Cc1[nH]c2ccccc2c1CCO,i,1,-8,1,-9
O=C(NC(=S)NCCC1=CCCCC1)c1cncc(Br)c1,i,2,32,0,3
CC(=O)c1ccc(NC(=O)CSc2ccsc2[N+](=O)[O-])cc1,+,32*,0,0,76
CCN(Cc1nc2ccccc2c(=O)[nH]1)C(=O)c1ccc(C)c(NC(=O)c2ccco2)c1,/,/,6,/,/
COc1ccccc1S(=O)(=O)N1CCNC(=O)C1,/,/,-5,/,/
CCOc1ccccc1CNC(=O)c1ccc(NC(=O)C2=CSCCO2)cc1,i,/,0,/,-14
C=C(C)C(=O)Nc1cccc(C2=NOC3(C2)C[C@@H](C(N)=O)N(C(=O)/C=C/CC)C3)c1 (some centres undefined),+,5,2,/,84*
O=c1oc2cc([N+](=O)[O-])ccc2nc1/C=C(O)/C=C/c1ccccc1,i,3,/,-1,72*
CN(C)CC(O)COC(c1ccccc1)c1ccccc1 (centres undefined),i,1,2,0,5
CC(=O)Nc1ccc(N=Cc2c(O)c3ccccc3oc2=O)cc1,i,/,3,/,-1
Cc1c(N2C(=O)c3ccc4c5c(ccc(c35)C2=O)CC4)c(=O)n(-c2ccccc2)n1C,+,/,3,0,93*
CCC(C)(C(=O)NC1CCCC1)N(C(=O)CNC(=O)c1ccccc1)c1c(C)n(C)n(-c2ccccc2)c1=O (centres undefined),i,3,7,0,2
CN(C)c1cc2c3ccccc3n(C)c2cc1N,/,/,64*,/,/
CCN1/C(=C/c2cc[n+](CCCS(=O)(=O)[O-])c3ccccc23)Sc2ccccc21,i,3,-162,1,97*
Oc1ccc(NCc2cccc(OCc3ccc(F)cc3)c2)cc1,i,0,-9,0,33
O=C(Nc1ccc(Cl)c(Cl)c1)c1cccc(S(=O)(=O)NCc2cccnc2)c1,i,6,0,0,-4
SMILES,PABP FP inh,eIF4E 4G PPI,MLLE-PAM2 inh,PERK inhibitor,eIF4H inh
CC1=NN(c2ccc(N)cc2)C(=O)C1,+,-3,22,1,7
CCOC(=O)C1(Cc2ccccc2)CCCN(C(=O)COc2ccccc2OC)C1 (centres undefined),/,/,-2,/,/
COc1ccc(/C(C)=N/NC(=O)c2nnn(-c3nonc3N)c2-c2cccs2)cc1OC,i,/,-1,/,-5
Cc1ccc(C)c(S(=O)(=O)NNC(=O)c2sc(NS(=O)(=O)c3ccccc3)nc2C)c1,i,/,3,/,-10
COc1ccc(C2C(C#N)=C(N)OC3=C2C(=O)CC(C)(C)C3)c([N+](=O)[O-])c1OC (centres undefined),i,-4,45*,0,-8
CN1Cc2c(N3CCOCC3)nc(SCc3ccccc3)c(C#N)c2CC1(C)C,?,-2,40*,0,?
O=C(Nc1nnc(C2=COCCO2)o1)c1cccc(Br)c1,i,/,21,/,-2
COc1cc(NS(=O)(=O)c2ccc(NC(=S)NC(=O)/C=C/c3ccc(F)cc3)cc2)ncn1,i,0,41*,1,6
Cc1ccc(N(C(=O)Nc2ccccc2)C2=NCCC2)cc1,+,-2,10,0,88*
CCOC(=O)CSc1ccc(S(=O)(=O)N2CCCC2)cc1[N+](=O)[O-],+,1,11,0,+
COc1cc(N=c2ssnc2Cl)cc(OC)c1OC,i,67*,14,0,4
Cc1nn(Cc2ccccc2)c(Cl)c1/C=C/C(=O)OC(C(=O)NC(N)=O)C(C)C (centres undefined),i,-2,-29,0,-5
O=C(CCS(=O)(=O)c1ccc(Br)cc1)N1CCCCCC1,i,/,-3,/,94*
O=C(CCNS(=O)(=O)c1ccc(Br)cc1)N1CCCCCCC1,/,/,0,/,/
Cc1nc(-c2ccccc2)sc1-c1ccn[nH]1,+,5,-3,-1,?
COc1cccc(NC(=O)COc2ccccc2)c1,i,/,4,/,2
CCn1c(=S)sc2c(=O)n(-c3ccccc3)c(=S)[nH]c21,i,3,5,0,-16
O=C1CCCC(O)=C1N=Nc1ccc(Cl)c(Cl)c1,i,0,12,1,0
COC(=O)C1=NN(C(=O)c2cccc(Br)c2)C(O)(c2ccc(Cl)cc2)C1 (centres undefined),i,7,-59,2,58*
Cc1ccccc1-c1cnc(C(O)c2ccc(-c3ccccc3)cc2)[nH]1 (centres undefined),/,/,-1,/,/
O=C(NC1CCCCC1)c1cccnc1Sc1ccccc1Cl,i,/,-11,/,-7
C=CCn1c(-c2cccc(OC)c2)n[nH]c1=S,+,2,-20,2,2.5*
COC(=O)C(Cc1cnc(Cl)s1)(C(=O)OC)c1ccccc1[N+](=O)[O-],i,-3,-12,1,0
c1ccc(Cc2nn3c(-c4ccncc4)nnc3s2)cc1,i,11,38*,0,4
CC[n+]1c(/C=C(\C)SC)sc2ccccc21,i,6,20,0,5
O=C(CCC1CCCC1)NCCS(=O)(=O)N1CCN(c2ccccc2)CC1,/,/,7,/,/
O=C1C(=Cc2ccc(Br)o2)C(=O)c2ccccc21,+,38*[fluorescence artefact?],23,0,89*
COC(=O)C1=C(C)N(Cc2ccccc2)C(=NCc2ccc(OC)cc2)N[C@H]1c1cccc(F)c1,+,/,-115,/,1
O=C(Cn1sc2ccccc2c1=O)Nc1ccccc1,/,/,23,/,/

# Source: PubChem BioAssay
